Rows were chosen to be rich in hits. Some 3.3% of all compounds tested hit in one or more screens of this group.
USP2a inh: qHTS Assay for Inhibitors of Ubiquitin-specific Protease USP2a Using CHOP2 as the Reporter; Ubiquitin carboxyl-terminal hydrolase 2 (Homo sapiens), O75604; USP2 core, Ub-CHOP2 coupled fluorogenic reporter, 485/531; Potency, µM (series often up to 38.3 µM), inactives show top-dose activity change, negative = inhibition, usual class: inhibitors; 330,000 compounds, 0.01% hits; AID 463254, 2010;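 also: potency is read from the fitted curve at half-maximal effect; plate controls were DMSO wells for no effect and full inhibition by NEM control for full effect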
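Deubiquitinase activity read as fluorescence (485/531 nm) after Ub-CHOP2 cleavage activates the enterokinase reporter on its substrate; USP2 core 10nM, Ub-CHOP2 and substrate 25nM each, 30min compound preincubation then 60min RT; data normalized to NEM, curves fitted.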
PI5P4K alpha inh: qHTS for Inhibitors of phosphatidylinositol 5-phosphate 4-kinase (PI5P4K); PI5P4Kalpha enzyme, ADP-Glo luminescence, 60 min; hits give low values; Phosphatidylinositol 5-phosphate 4-kinase type-2 alpha (Homo sapiens), P48426; AID 652105, 2013; max response, %; 330,000 compounds, 1.2% hits; active = max response of -50% or lower; inconclusive = between -30% and -50%; inactive = -30% or higher; also: value at the top dose of about 77 µM
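PI5P4Kalpha ADP-Glo assay; 5 microM ATP final; 60 min RT reaction; HEPES pH 7.4/EGTA/CHAPS, 5% DMSO; controls lacking substrate or enzyme; luminescent end-point.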
USP1 inh: Inhibitors of USP1/UAF1: Primary Screen | Ubiquitin carboxyl-terminal hydrolase 1 (Homo sapiens), O94782 | recombinant USP1/UAF1, Ub-Rhodamine cleavage fluorescence | Potency, µM (top dose mostly 57.1 µM), inactives show top-dose activity change, negative = inhibition, hits mostly inhibitors | 390,000 compounds, 0.23% hits | AID 743255, 2014; also: potency is read from the fitted curve at half-maximal effect; nearly all actives have a fitted effect of over 60% in size
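High-throughput fluorogenic screen: 1nM USP1/UAF1 complex, Ub-Rho substrate 150nM final, 50mM HEPES pH 7.8 with 0.5mM EDTA, 0.1 mg/ml BSA, 1mM TCEP and 0.01% Tween-20.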
WRN helicase inh: qHTS for Inhibitors of WRN Helicase; Bifunctional 3'-5' exonuclease/ATP-dependent helicase WRN (Homo sapiens), Q14191; WRN helicase unwinding, fluorescent forked duplex, kinetic; Potency, µM (top dose mostly 114 µM), for the others: top-dose activity change, negative = inhibition, hits mostly inhibitors; 360,000 compounds, 0.46% hits; also: potency is read from the fitted curve at half-maximal effect; nearly all actives have a fitted effect of over 55% in size
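Fluorescence dequenching readout, ex 525 nm/em 598 nm, kinetic mode: forked duplex DNA (100 nM final) with adjacent fluorophore and quencher unwound by WRN (20 nM final) with 2 mM ATP. Compound preincubation 15 min, room temperature.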
PLK1 PBD inh: qHTS for Inhibitors of PLK1-PDB (polo-like kinase 1 - polo-box domain): Primary Screen; Plk1 PBD binding of FITC phosphopeptide, fluorescence polarization; Potency, µM, inactives show max response, negative = inhibition, hits mostly inhibitors; 360,000 compounds, 2.8% hits; AID 720504, 2013; also: potency is read from the fitted curve at half-maximal effect; series mostly up to about 57 µM; nearly all actives have a fitted effect of over 65% in size
TbPYK confirm: qHTS of Trypanosoma Brucei Inhibitors: Confirmatory Assay for Cherry-picked Compounds. Potency, µM (highest dose often 76.9 µM), inactives show at the top dose activity change, negative = inhibition, actives largely listed as inhibitors. shares compounds with PLK1 PBD inh. 890 compounds, 67% hits. recombinant TbPYK, Kinase-Glo ATP luminescence; also: potency is read from the fitted curve at half-maximal effect; nearly all actives have a fitted effect of over 70% in size
TbPYK ADP-Glo: qHTS of Trypanosoma Brucei Inhibitors: Orthogonal Assay for Cherry-picked Compounds | recombinant TbPYK, ADP-Glo luminescence, 60 min | Potency, µM (doses to about 76.9 µM), for inactives: top-dose activity change, negative = inhibition, actives largely listed as inhibitors | shares compounds with PLK1 PBD inh | AID 720584, 2013 | 890 compounds, 62% hits; also: potency is read from the fitted curve at half-maximal effect; nearly all actives have a fitted effect of over 75% in size
Numbers without * were called inactive; ? = inconclusive; . = not tested or not shown; [ ] = dose if it differs, or a comment. Unless noted, calls follow the shape of the dose curve; as a rule, active = well fitted curve in the direction sought with a large enough effect; inconclusive = small, poorly fitted or top-dose-only effect, or another doubt; inactive = no such curve, though single readings can be large; an effect the other way counts as inactive or inconclusive. Unless noted, % is scaled to controls: 0 for no effect and ±100 for the full control effect.

SMILES	USP2a inh	PI5P4K alpha inh	USP1 inh	WRN helicase inh	PLK1 PBD inh	TbPYK confirm	TbPYK ADP-Glo
COc1ccc(N2CCN(C(=O)CSc3nc(-c4ccccc4)no3)CC2)cc1	.	.	-21%	.	.	.	.
Cc1ccc(NC(=O)c2ccc(Cl)c(N3C(=O)C=CC3=O)c2)cc1	-1%	-68*	-11%	50µM*	3.4µM*	5.6µM*	13µM*
COc1cc(NC(=O)Cn2c(=O)ccc3cc(S(=O)(=O)N4CCCC4)ccc32)cc(OC)c1	.	.	-30%	.	.	.	.
O=C(CN1CCCc2ccccc21)NC(=O)NCc1ccccc1	2%	-10	-17%	0%	-8%	.	.
COc1cccc2c1cc1c(=O)n(CC(=O)N3CCN(c4cccc(C)c4)C(C)C3)nc(C)n12 (stereo unspecified)	.	.	-22%	.	.	.	.
CCN(CC)c1ccc2nc3ccc(N)cc3[n+](-c3ccccc3)c2c1	-1%	?	-20%	4.7µM*	-27%	?	8%
Cc1ccc(/C=C/C(=O)NCC2COc3ccccc3O2)o1 (stereo unspecified)	4%	-70*	-1%	-33%[57.1 µM]	?	25µM*	22µM*
CC1=NOC(=O)/C1=C\c1ccc(-c2ccccc2Br)o1	3%	?	?	56µM*	0.42µM*	?	-29%
CN(C)c1ccc(/C=C/c2ccc3c4ccccc4ccc3[n+]2-c2ccccc2)cc1	-11%	-87*	?	13µM*	-15%	32µM*	7%
O=C(NCc1ccccc1OC(F)(F)F)C1CCC(=O)N(CCc2ccccn2)C1 (stereo unspecified)	.	0	1%	-10%	2%	.	.
CSC1CCCCC1(O)CSc1nc2c(cc1C#N)CCCC2 (stereo unspecified)	2%	.	-22%	-13%	27µM*	7.9µM*	8.9µM*
COC(=O)c1ccc(NC(=O)c2cc3cc4ccc(OC)c(Cl)c4nc3s2)cc1	.	.	-19%	.	.	.	.
N#Cc1c(NC(=O)CCC(=O)O)sc2c1CCCCC2	4%	-74*	-18%	-30%	27µM*	?	?
Oc1c(Cl)cc(Cl)cc1C=Nc1ccc(N2CCOCC2)cc1	1%	3	-22%	?	13%	.	.
COCCc1nn2c(=O)cc(COC(=O)c3ccccc3C)nc2s1	.	.	-16%	.	.	.	.
O=C1N=C(c2ccccc2)S/C1=C\c1cccs1	2%	-23	-27%	-14%	24µM*	4.5µM*	6.3µM*
N#Cc1c(SCC(N)=O)nc2c(c1-c1ccncc1)CCCC2	4%	3	-23%	-4%[57.1 µM]	-24%	4µM*	4µM*
O=C(CCNS(=O)(=O)c1ccccc1)NNC(=O)c1csc(N2CCOCC2)n1	0%	10	-15%	-2%	-1%	.	.
COc1cc(/C=C(\C#N)C(=O)Nc2ccc(C)cc2)ccc1OCc1cc(=O)n2nc(C)sc2n1	.	.	-22%	.	.	.	.
CCOC(=O)c1sc2ccccc2c1S(=O)(=O)NCc1ccccc1OC	.	.	-17%	.	.	.	.
COc1cc(C(=O)OCC(=O)Nc2c(C)n(C)n(-c3ccccc3)c2=O)c([N+](=O)[O-])cc1OC	-2%	-8	-4%	-20%	-4%	.	.
CC(=O)c1ccc(NC(=O)CSc2nnc(-c3ccco3)c(-c3ccco3)n2)cc1	1%	-64*	?	32µM*	13µM*	28µM*	32µM*
O=C(CN1CCN(c2ccc(O)cc2)CC1)Nc1ccccc1C(=O)NCCc1ccccc1	-6%	-14	-24%	-7%	3%	2.5µM*	5µM*

Compound activity: PubChem BioAssay, National Center for Advancing Translational Sciences (NCATS)
